Bioassay records as filed in PubChem BioAssay.
Shown are actives, neighbours in structure and some others; about 21% of the full set was active somewhere.
Shiga inhibitor – A qHTS for Small Molecule Inhibitors of Shiga Toxin; Vero cells, Shiga toxin protein synthesis inhibition reporter; inhibition, % at 38.7 µM; actives 9.2% (n = 290,000); AID 2315, 2010; in the data active = inhibition mostly above about 28%, no sharp cut-off; inactive = mostly below about 43%; also: 0% is about no effect
NS1 function inh – qHTS Assay for Inhibitors of Influenza NS1 Protein Function | actives 0.4% (n = 270,000) | AID 2326, 2010 | Potency, µM (series often up to 46.1 µM), without a hit: at the top dose activity, positive = more growth; calls by dose curve; also: potency is read from the fitted curve at half-maximal effect; actives are rising curves; nearly all actives have a fitted effect of over 50% in size
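A cell-based growth assay was used: compounds that relieve NS1-induced slow growth of budding yeast raise OD600. Assay medium was yeast nitrogen base with ammonium sulphate and -URA supplement, pH 6.0, with 2% galactose.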
Giardia FBPA inh – qHTS Assay for Inhibitors of Fructose-1,6-bisphosphate Aldolase from Giardia Lamblia; purified Giardia FBPA; AID 2451, 2010; actives 0.71% (n = 290,000); A8B2U2; Potency, µM (highest dose often 59.6 µM), for inactives: at the top dose activity, negative = inhibition, usual class: inhibitors; also: potency is read from the fitted curve at half-maximal effect; % is scaled to controls: 0 for no effect and ±100 for the full control effect; nearly all actives have a fitted effect of over 55% in size
Target sequence (A8B2U2 whole entry, looked up): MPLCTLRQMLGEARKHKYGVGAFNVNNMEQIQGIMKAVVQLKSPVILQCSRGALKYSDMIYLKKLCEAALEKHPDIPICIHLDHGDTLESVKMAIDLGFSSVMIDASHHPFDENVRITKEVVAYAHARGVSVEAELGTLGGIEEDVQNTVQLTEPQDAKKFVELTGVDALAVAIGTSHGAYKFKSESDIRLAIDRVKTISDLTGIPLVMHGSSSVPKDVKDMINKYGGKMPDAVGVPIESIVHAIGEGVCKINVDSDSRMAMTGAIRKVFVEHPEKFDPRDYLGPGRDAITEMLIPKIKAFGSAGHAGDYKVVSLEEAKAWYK
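40 nM FBPA preincubated 10 min at RT with compound (up to 57.5 uM final), then substrate plus GAPDH/TPI/NAD/arsenate coupling and diaphorase/resazurin added. Fluorescence read after 20 min at RT, 525/598 nm.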
CHX counter – Cycloheximide Counterscreen for Small Molecule Inhibitors of Shiga Toxin | cell reporter, cycloheximide protein synthesis inhibition counterscreen | max response, % | actives 12% (n = 300,000) | AID 2314, 2010; in the data active = max response mostly above about 13%, no sharp cut-off; inactive = mostly below about 14%; also: read at 38.3 µM for the half of the compounds with a filed dose; 0% is about no effect
Pf growth 96h – Primary qHTS for delayed death inhibitors of the malarial parasite plastid, 96 hour incubation; AID 504834, 2011; actives 6.9% (n = 320,000); Potency, µM (titrated, usually from 28.7 µM), inactives show at the top dose activity change, negative = inhibition, actives largely listed as inhibitors; P. falciparum luciferase reporter growth, 96 h; also: potency is read from the fitted curve at half-maximal effect; % is scaled to controls: 0 for no effect and ±100 for the full control effect
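Plates of compound plus infected erythrocytes (2% hematocrit, 0.05% parasitemia final) incubate 96 hours, 37 C, 5% CO2. Detection reagent added; reduced luminescence from the parasites' luciferase reporter flags inhibition.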
Pf growth 48h – Primary qHTS for delayed death inhibitors of the malarial parasite plastid, 48 hour incubation. P. falciparum luciferase growth in erythrocytes, 48 h. Potency, µM (highest dose often 28.7 µM), inactives show at the highest dose activity change, negative = inhibition, actives largely listed as inhibitors. actives 5.9% (n = 310,000). AID 504832, 2011; also: potency is read from the fitted curve at half-maximal effect; % is scaled to controls: 0 for no effect and ±100 for the full control effect
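A one-generation exposure of luciferase-tagged malaria parasites in RPMI 1640/Albumax erythrocyte culture, 37 C and 5% CO2. Inhibition is inferred from decreased luminescence after adding detection reagent.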
An asterisk follows results filed as active; i = inactive; ? = inconclusive; · = no result given; [ ] = remark or other dose. Unless noted, calls follow the shape of the dose curve; as a rule, active = well fitted curve in the direction sought with a large enough effect; inconclusive = small, poorly fitted or top-dose-only effect, or another doubt; inactive = no such curve, though single readings can be large; an effect the other way counts as inactive or inconclusive.

SMILES	Shiga inhibitor	NS1 function inh	Giardia FBPA inh	CHX counter	Pf growth 96h	Pf growth 48h
Cc1ccc(S(=O)(=O)Nc2ccccc2-c2nc3ccccc3[nH]c2=O)cc1	·	·	·	·	4.7%	28.8%
O=C(Nc1ccc(C(=O)OC2CCCCC2)cc1)c1ccncc1	7.0	-14.2%	-1.0%	11.6	5.22µM*	13.4%
Cc1ccc(C(=O)c2nccn2C)cc1C	46.3	-2.9%	-16.8%	41.7*	59.6%	36.7%
CC1CCCCN1CCCNC(=O)c1c(O)nc2ccccn2c1=O (stereo not given)	20.8	-17.9%	11.0%	2.8	11.2%	15.6%
CC(C(=O)N1CCc2ccccc21)N1CCN(c2cccc(C(F)(F)F)c2)CC1 (stereo not given)	-2.6	-27.2%	-4.6%	-2.0	?	?
CN1CCN(Cc2c(O)ccc3cc(Br)ccc23)CC1	1.8	·	-17.3%	0.6	?	-12.6%
COc1ccc(C(C#N)(CCC#N)CCC#N)cc1OC	-0.7	-0.4%	4.3%	-4.8	·	15.9%
COc1cc(/C=C2\SC(=Nc3ccc(O)cc3)NC2=O)cc(OC)c1O	-11.5	-0.4%	-2.7%	-1.5	9.28µM*	3.7µM*
CCCCn1c(N)c(N(Cc2ccccc2OC)C(=O)CSCC(=O)Nc2cccc(C)c2)c(=O)[nH]c1=O	-9.2	6.9%	·	-2.7	?	-5.5%
COc1cc2cc(CCCOC(=O)c3cccc(Br)c3)oc(=O)c2cc1OC	·	·	·	·	?	13.9%
Cc1[nH]c2ccccc2c1C(=O)CN1CCCCC1C (stereo not given)	-14.0	13.2%	-3.0%	3.8	14.7µM*	-5.0%
CCOC(=O)N1CCC(Nc2ncnc3c2cnn3-c2ccc(Cl)cc2)CC1	119.6*	-3.8%	19.4%	54.0*	·	91.3%
COc1ccc(NC(C)=O)cc1NC(=O)C1CCN(C(=O)Nc2ccccc2)CC1	·	·	·	·	-1.0%	-8.9%
Cc1cc(C)n(-c2ccc(C(=O)N3CCc4ccccc43)cc2)n1	62.9*	-52.6%	5.5%	17.7*	9.7%	40.4%
S=C(NCCc1c[nH]c2ccccc12)NC1CCCC1	37.0	7.3%	0.1%	22.6*	?	17.0%
CC(C)/C(=N\NC(=O)Nc1ccccc1)c1ccccc1	26.7	-8.2%	7.6%	18.3	?	?
CN(C)c1ccc(C(C(=O)NCC2CCCO2)N(Cc2ccccc2)C(=O)c2snc(C(N)=O)c2N)cc1 (stereo not given)	2.9	-4.1%	·	1.0	-0.2%	?
CCN1c2ccccc2N(C)C1(C)c1ccccc1 (stereo not given)	-11.6	21.6%	?	-3.0	0.0%	2.62µM*
CCC(C(=O)NCCc1c[nH]c2ccc(C)cc12)c1ccccc1 (stereo not given)	-3.7	-8.9%	8.7%	-1.0	14.7µM*	?
CCNC(=O)NC(=O)C(C)Sc1nnc(COc2ccccc2Cl)o1 (stereo not given)	28.0	-131.4%	-6.4%	15.0*	?	·
CC1CC(C)CN(CCCNC(=O)c2c(O)nc3ccccn3c2=O)C1 (stereo not given)	·	·	·	·	?	4.15µM*
Cc1ccc(C(=O)C=CNNC(=O)c2ccccc2)cc1	44.3*	-4.8%	-20.8%	33.2*	?	-1.6%
CC(=O)Nc1ccc(NC(=O)CN(c2ccc([N+](=O)[O-])cc2)S(=O)(=O)c2ccccc2)cc1	5.2	1.2%	-8.9%	-1.9	2.94µM*	22.2%
CC(=O)Nc1ccc(N/C=C/C(=O)C(C)(C)C)cc1	38.9*	-2.6%	?	17.7*	·	10.5%
CCOc1ccc(/C=N/NC(=S)NC2CC3C=CC2C3)cc1 (stereo not given)	11.8	10.4%	-6.9%	2.2	8.28µM*	?
SMILES	Shiga inhibitor	NS1 function inh	Giardia FBPA inh	CHX counter	Pf growth 96h	Pf growth 48h
Cc1cccc(NC(=S)NNC(=O)c2csc3c2CCCC3)c1	25.8	-63.1%	18.8%	29.4*	118.2%	96.2%
COC(=O)C1=C(c2ccc(F)cc2F)C[C@@H]2CC[C@H]1N2C(=O)N1CCC(O)CC1	·	·	·	·	?	3.1%
CCCCNC(=S)Nc1ccc2nc(N3CCN(CC)CC3)cc(C)c2c1	-7.9	-5.5%	0.8%	-4.5	?	-2.8%[0.00184 µM]
CSc1ccccc1OCc1cc(C(=O)N2CCc3[nH]cnc3C2c2ccccn2)no1 (stereo not given)	12.2	9.0%	·	4.0	-16.9%	?
CCN1CCN(c2cc(=O)n3ccccc3n2)CC1	-5.5	-10.8%	1.0%	-2.5	27.6%	43.0%
O=S(=O)(Nc1ccc(-c2cn3ccsc3n2)cc1)c1ccc2c(c1)OCCO2	68.9*	2.5%	13.6%	12.2	134.4%	29.2%
N/C(=N\OC(=O)COc1ccc(Br)cc1)c1ccncc1	18.8	-1.2%	7.1%	-2.8	31.7%	-16.5%
CCN(Cc1ccccc1)C(c1cccc(C#N)c1)c1nnnn1C(C)(C)C (stereo not given)	-0.7	-18.1%	5.5%	9.7	?	10.4µM*
CCCCCCOC(=O)/C=C/c1c(C)[nH]c(=O)[nH]c1=O	9.1	-0.4%	-0.2%	-3.1	65.7%	9.28µM*
CCOc1ccc(Cn2nnc(-c3ccc(S(C)(=O)=O)cc3)n2)cc1OCC	·	·	·	·	0.928µM*	?
O=C1CN(C(=O)c2ccc3nc(Cc4cccc(Cl)c4)oc3c2)CCN1	-15.3	6.0%	·	-1.3	?	6.8%
CC1CN(c2ncnc3c2cnn3-c2ccc(Cl)cc2)CC(C)O1 (stereo not given)	31.4	-17.8%	-2.1%	14.6	220.5%	·
Cc1ccsc1/C=N/NC(=O)CC(=O)NCC(C)C	-11.1	·	3.3%	-3.2	-18.8%	33.3%
CC(C)(C)OC(=O)N1Cc2[nH]c3ccccc3c2C[C@@H]1C(=O)O	·	·	·	·	0.8%	-19.2%
COc1ccccc1/C=N/NC(=O)c1ccc(C)nc1	-8.7	9.6%	12.0%	9.1	?	3.4%
c1ccc2c(CN3CCN(C4CCCCC4)CC3)c[nH]c2c1	45.5	15.0%	-0.4%	12.5	11.7µM*	6.57µM*
COc1ccc(NC(=O)CN2C(=O)N(C)Cc3ccccc32)c(C)c1	-5.1	·	10.8%	-1.0	14.7µM*	5.0%[5.75 µM]
O=[N+]([O-])c1ccc(-[n+]2c(-c3ccccc3)cc(-c3ccccc3)cc2-c2ccccc2)cc1	·	-5.9%	3.5%	-3.1	0.0%	?
COc1ccc2nc(SCC(=O)N3CCCCC3)c(C#N)cc2c1	-3.3	4.8%	-10.7%	-1.9	2.7%	-4.2%
O=C(Nc1cccc(S(=O)(=O)NC2=NCCC2)c1)c1cc(=O)[nH]c2ccccc12	·	·	·	·	?	19.7%
Cc1nnsc1C(=O)N1CCCC(N2CCN(c3cccc(C(F)(F)F)c3)CC2)C1 (stereo not given)	1.3	-6.3%	·	1.8	?	13.1µM*
COc1ccc(NC(=O)C2CCC(CNS(=O)(=O)c3cccs3)CC2)cc1 (stereo not given)	8.7	·	8.7%	4.0	13.1µM*	4.3%
